Assay outcomes: PubChem BioAssay, National Center for Advancing Translational Sciences (NCATS)
Shown is part of a subset that was picked to be rich in hits.
KDM5B inhibitor: Primary screen for KDM5B Histone Demethylases FDH-coupled qHTS; Potency, µM (doses to about 57.7 µM), usual class: inhibitors; hit rate 2.6% among 220,000; Lysine-specific demethylase 5B (Homo sapiens), Q9UGL1; KDM5B demethylase, FDH-coupled NADH fluorescence (FDH is formaldehyde dehydrogenase); active = well fitted inhibition curve with a large enough effect; also: nearly all actives have a fitted effect of over 70% in size
Target sequence (Q9UGL1 whole entry, looked up): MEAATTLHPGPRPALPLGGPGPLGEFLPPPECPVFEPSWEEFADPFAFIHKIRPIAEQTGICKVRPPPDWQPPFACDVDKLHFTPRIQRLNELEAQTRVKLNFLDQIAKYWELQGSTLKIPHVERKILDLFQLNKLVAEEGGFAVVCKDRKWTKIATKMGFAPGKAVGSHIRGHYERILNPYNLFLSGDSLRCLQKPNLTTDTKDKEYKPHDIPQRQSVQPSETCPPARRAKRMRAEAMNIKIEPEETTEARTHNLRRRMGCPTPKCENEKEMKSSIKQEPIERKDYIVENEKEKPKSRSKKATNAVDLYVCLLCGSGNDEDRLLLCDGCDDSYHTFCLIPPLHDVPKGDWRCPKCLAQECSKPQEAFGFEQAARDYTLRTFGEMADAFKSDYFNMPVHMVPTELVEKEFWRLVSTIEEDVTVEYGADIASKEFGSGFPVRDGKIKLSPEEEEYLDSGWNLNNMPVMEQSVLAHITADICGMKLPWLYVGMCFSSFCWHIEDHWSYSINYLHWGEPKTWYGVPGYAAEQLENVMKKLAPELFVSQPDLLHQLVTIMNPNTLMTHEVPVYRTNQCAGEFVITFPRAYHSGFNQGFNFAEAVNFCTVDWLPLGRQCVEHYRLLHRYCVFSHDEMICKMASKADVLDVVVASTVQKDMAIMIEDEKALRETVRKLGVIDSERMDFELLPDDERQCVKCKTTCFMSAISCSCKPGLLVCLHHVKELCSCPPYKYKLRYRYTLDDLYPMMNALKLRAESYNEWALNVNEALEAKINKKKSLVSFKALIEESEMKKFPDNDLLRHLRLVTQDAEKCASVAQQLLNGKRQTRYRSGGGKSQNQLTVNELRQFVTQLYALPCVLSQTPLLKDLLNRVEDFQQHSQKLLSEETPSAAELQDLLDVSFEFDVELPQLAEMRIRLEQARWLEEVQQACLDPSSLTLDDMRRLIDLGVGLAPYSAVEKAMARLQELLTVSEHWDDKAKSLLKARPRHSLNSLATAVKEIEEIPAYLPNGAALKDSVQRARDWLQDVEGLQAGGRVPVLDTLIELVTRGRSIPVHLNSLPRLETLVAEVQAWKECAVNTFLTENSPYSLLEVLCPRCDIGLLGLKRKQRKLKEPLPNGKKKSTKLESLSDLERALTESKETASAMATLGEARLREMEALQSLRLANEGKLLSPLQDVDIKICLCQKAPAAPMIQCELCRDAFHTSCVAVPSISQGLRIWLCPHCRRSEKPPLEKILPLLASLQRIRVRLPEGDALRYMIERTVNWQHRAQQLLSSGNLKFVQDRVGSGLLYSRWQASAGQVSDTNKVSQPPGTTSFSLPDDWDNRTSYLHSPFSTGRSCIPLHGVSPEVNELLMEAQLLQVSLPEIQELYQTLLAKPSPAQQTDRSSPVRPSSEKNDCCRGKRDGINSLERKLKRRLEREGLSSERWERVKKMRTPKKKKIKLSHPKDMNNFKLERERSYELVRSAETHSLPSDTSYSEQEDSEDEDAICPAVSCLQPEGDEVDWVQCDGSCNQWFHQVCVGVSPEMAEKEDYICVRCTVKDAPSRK
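Coupled FDH/NAD⁺ fluorescence readout. KDM5BΔAP 200 nM final; compound titration, 10 min RT preincubation; substrate mix 12.5 µM H3K4me3, 25 µM 2-OG, 50 µM Fe(II), 100 µM ascorbate, 0.25 mM NAD⁺, 0.25 U/mL FDH; ΔRFU over 30 min.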
Each line names hits and unclear results; the compound was inactive in the other large screens.

Cc1ccn2c(NC3CCCC3)c(-c3ccncc3)nc2c1	none
COCCN1CC2(CCCN(c3cc(C)c4ccccc4n3)C2)CCC1=O (stereo not drawn)	KDM5B inhibitor 28µM
COc1cccc(Nc2nccc3c(=O)cc(-c4ccccn4)oc23)c1	none
O=[N+]([O-])c1ccc(NC(=S)Nc2ccc3c(c2)CCC3)cc1	none
CCN(CC)C(=O)C1CCN(C(=O)Cn2ccc3ccc(Cl)cc32)CC1	none
Cc1ccccc1NC(=O)c1cccc2c(=O)c(C)c(-c3ccccc3)oc12	none
CN(C)CCCNC(=O)c1cc(-c2ccc3c(c2)OCO3)nc2ccccc12	none
COc1ccc(F)cc1S(=O)(=O)N1CCc2nn(CC3CC3)c(=O)n2CC1	none
COc1cccc(-c2cc3c(=O)n(CCNC(=O)Cc4ccccc4C)ccn3n2)c1	none
O=C1NCCCCCCN(Cc2ccncc2)[C@@H]2CN(S(=O)(=O)c3cccc(F)c3)CC[C@H]12	none
Cc1cc(C)c(NC(=O)CCc2c[nH]c3ccccc23)c(C)c1	none
Cc1ccc(N2CC(c3noc(-c4ccsc4)n3)CC2=O)cc1 (stereo not drawn)	none
Cc1ccc(NC(=O)Nc2nnc(N(C)Cc3ccccc3)s2)c(C)c1	none
Cc1ccc(C)c(NC(=S)N/N=C/C2=CCC3CC2C3(C)C)c1 (stereo not drawn)	none
COc1ccccc1CNC(=O)C(C)Sc1nc2cc(Cl)ccc2n1C (stereo not drawn)	none
C[N+]1(CC#Cc2ccccc2)CCC(c2ccccc2)(c2ccccc2)CC1	none
COC[C@@H]1CN(Cc2ccccn2)C[C@H]1C(=O)NC1CC1	none
Cc1cccc(C)c1NC(=O)c1cccc(N(C)C)c1	none
CC(C)n1ncc2cc(NC(=O)CCc3ncc(-c4ccccc4F)o3)cnc21	none
COc1ccc2c(CC(=O)OCC(=O)c3ccccc3)coc2c1	none
O[C@H]1[C@H](NCc2ccc(Cl)cc2)[C@@H](c2ccc(N3CCOCC3)nc2)C[C@H]1O	KDM5B inhibitor 40µM
O=C(Cn1nc(-c2cccs2)ccc1=O)NC1CCCc2c1[nH]c1c(Cl)cccc21 (stereo not drawn)	none
CCOCCCNC(=O)c1c(C)noc1-c1cc(OC)c(OC)c(OC)c1	KDM5B inhibitor 28µM
Cc1ccccc1OCC(=O)N1CCc2c(nc3cc(-c4ccccc4Cl)[nH]n3c2=O)C1	none
COc1cccc(-c2cc(-c3cccnc3)c3cncn3c2)c1OC	KDM5B inhibitor 35µM
O=C(NC[C@H]1O[C@@H](CO)[C@@H](O)[C@H]1N1CCN(c2ccccn2)CC1)c1ccccc1	none
CN(Cc1ccccc1C(F)(F)F)C(=O)c1ccc(C(F)(F)F)cc1	none
Cc1ccc(N2CC(c3noc(-c4ccccc4C)n3)CC2=O)cc1 (stereo not drawn)	none
COc1ccc(-c2cnc(N)nc2-c2ccc(OCc3ccccc3)cc2O)cc1	none
COc1cccc(-c2cc(C3CCN(C(=O)Nc4ccc(C)cc4C)CC3)[nH]n2)c1	none
COc1ccc(-c2nc3c(c(-c4ccccc4)n2)CN(C(=O)Nc2ccccc2)CC3)cc1	none
Cn1ccc(NC(=O)c2cnc3c(c2)N([S+](=O)([O-])c2cccnc2)CCC3)n1	none
CC(C)(CNC(=O)C(Cl)(Cl)Cl)CNC(=O)C(Cl)(Cl)Cl	none
COc1ccc(CNC(=O)c2cc3n(n2)CC(c2ccc(Cl)cc2)OC3)c(OC)c1 (stereo not drawn)	none
Cc1nc2ccc(NS(=O)(=O)c3cccs3)cc2s1	none
NC(CC(=O)O)C(F)(F)F (stereo not drawn)	none
Cc1ccc(CNC(=O)Cc2ccsc2)cc1	none
Cc1ccc(Cl)c(OCc2n[nH]c(=S)n2C)c1	none
Cc1ccc(/C=N/NC(=O)C2CC2)o1	none
O=C(NCC1Cn2cccc2C(=O)N1Cc1ccccc1)C1CCC1 (stereo not drawn)	none
CC(=O)N1CCN(Cc2nc(-c3cccs3)oc2C)CC1	none
Cc1nc2c(NC3CCN(C(=O)c4cccn4C)CC3)cccn2n1	KDM5B inhibitor 32µM
OCCN1CCN(c2ccc(-c3nc(-c4cccc(C(F)(F)F)c4)no3)cn2)CC1	KDM5B inhibitor 28µM
CCc1nc2ccccc2c(C(=O)OCC(=O)NCCc2ccccc2)c1C	none
COc1ccc(CN2C[C@H]3CN(S(=O)(=O)c4ccc(OC)cc4)CCN3C2=O)cc1	none
CN(CC(=O)NC(N)=O)c1ccc(C(C)(C)C)cc1	none
COc1cccc(-c2noc(-c3ccc(N4CCCC(CO)C4)nc3)n2)c1OC (stereo not drawn)	KDM5B inhibitor 32µM
c1cc(CN2CCNc3cc(-c4ccsc4)ncc3C2)ccn1	KDM5B inhibitor 35µM
CC(NC(=O)CCc1ccsc1)C1CCCO1 (stereo not drawn)	none
O=C(Nc1ccc(CC(=O)N2CCOCC2)cc1)c1cc(F)cc(F)c1	none
Cc1ncsc1C(=O)NCc1ccc(N2CCCC2)nc1	none
COc1cccc(C(=O)Nc2sc3c(c2C(N)=O)CCCC3)c1OC(F)F	none
CCCSC1=C(C#N)C(c2ccc(C)cc2)CC(=O)N1 (stereo not drawn)	none
